Inconclusive results are not listed. Calls of active or inactive are those of the source. How the source made its calls: active means hit-call score of the fitted dose curve at least 0.9, where 1 is the maximum; inconclusive means response in the unintended direction; inactive means score below 0.9.

This experiment deals with Estrogen receptor (Homo sapiens) (UniProt P03372). As to the kind of experiment: ATG_hERa_XSP2: Attagene TRANS-FACTORIAL Multi-Species (XSP2) HepG2 Assay for human Estrogen Receptor (ERa) (AID 2283827). The method, then: ATG_XSP2_multi-species_TRANS is a cell-based, multiplexed assay created by modifying the existing Attagene TRANS-FACTORIAL system to include a panel of nuclear receptors from some or all the following species: human (Homo sapiens), mouse (Mus musculus), frog (Xenopus laevis), zebrafish (Danio rerio), chicken (Gallus gallus), and turtle (Chrysemys picta). The ECOTOX-FACTORIAL format uses HepG2, a human liver cell line, with measurements taken at 24 hours after chemical dosing in a 24-well plate. Xsp2 included 3 nM 6-alpha-fluorotestosterone and 1.5 nM norgestrel to stimulate the androgen receptor.ATG_hERa_XSP2 is one of 29 assay components measured or calculated from the ATG_XSP2_multi-species_TRANS assay. It is designed to make measurements of mRNA induction, a form of inducible reporter, as detected with fluorescence intensity signals by Reverse transcription polymerase chain reaction (RT-PCR) and Capillary electrophoresis technology.The assay endpoint ATG_hERa_XSP2 was analyzed in the positive analysis fitting direction relative to DMSO as the negative control and baseline of activity. Using a type of inducible reporter, measures of mRNA for gain-of-signal activity can be used to understand the reporter gene at the transcription factor-level as they relate to the gene ER. Furthermore, this assay endpoint can be referred to as a primary readout, because this assay has produced multiple assay endpoints where this one serves a reporter gene function. To generalize the intended target to other relatable targets, this assay endpoint is annotated to the nuclear receptor intended target family, where the subfamily is steroidal.
Sequence of Estrogen receptor (Homo sapiens) (P03372 whole entry, looked up): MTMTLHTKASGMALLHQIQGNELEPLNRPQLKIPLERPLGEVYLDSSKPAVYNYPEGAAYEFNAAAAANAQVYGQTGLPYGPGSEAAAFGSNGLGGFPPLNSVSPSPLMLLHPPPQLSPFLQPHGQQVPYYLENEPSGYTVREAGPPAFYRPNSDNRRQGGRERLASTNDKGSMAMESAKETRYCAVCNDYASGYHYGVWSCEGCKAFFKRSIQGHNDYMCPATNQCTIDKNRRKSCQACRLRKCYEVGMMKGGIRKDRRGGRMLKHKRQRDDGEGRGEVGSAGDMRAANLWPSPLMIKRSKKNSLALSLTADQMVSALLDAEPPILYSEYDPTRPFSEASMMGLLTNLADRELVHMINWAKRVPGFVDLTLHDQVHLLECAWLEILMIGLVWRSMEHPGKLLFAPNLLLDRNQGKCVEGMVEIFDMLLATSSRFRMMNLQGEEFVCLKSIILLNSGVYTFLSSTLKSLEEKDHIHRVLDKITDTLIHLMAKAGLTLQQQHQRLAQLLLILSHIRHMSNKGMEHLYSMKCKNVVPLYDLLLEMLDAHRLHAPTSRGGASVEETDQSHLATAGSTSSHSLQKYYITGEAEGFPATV
Human liver HepG2 cells are transiently transfected with multiple reporter transcription units (MRTUs) in 6-well plates using FuGene 6 reagent (Roche; 3 ml FuGene/1 mg DNA). The MRTU constructs are regulated by a cis-regulating element (promoter). […] A major difference between the CIS and TRANS system is that in CIS activities of endogenous TFs are measured, whereas the TRANS assay evaluates changes in activities of exogenous, chimeric NR-Gal4 proteins. […] At the end of 24 hour incubation, total RNA was isolated using TriZol reagent (Invitrogen). The isolated RNA is then reverse-transcribed using oligo(dT) primer and Mo-MLV reverse transcriptase (Invitrogen) with DNAse I (Ambion) treatment for 30 min. The one-tenth of the produced cDNA was amplified by PCR using Taq DNA polymerase (Invitrogen) and two reporter sequence-specific primers. The PCR products were fluorescently labeled by primer extension with 6-arboxyfluorescein (6-FAM) 5'-labeled reporter sequence-specific primer (2 min at 95 C, 20 s at 68 C and 10 min at 72 C) and these products were digested with 5U of HpaI (New England Biolabs) for 2h at 37 C. The fragments were purified using Qiaquick PCR columns (Qiagen), analyzed on an ABI 3130xL genetic analyzer (Applied Biosystems) with peak positions identified by using a set of X-rhodamine (ROX)-labeled MapMarker1000 molecular weight standards (BioVentures). The raw capillary electrophoresis data was processed using Attagraph software (Attagene).
As to `COP(=S)(OC)Oc1nc(Cl)c(Cl)cc1Cl`, the AC50 (as a rule, the concentration at which the activity in the assay is half-maximal) is 31.8 µM (active). For the molecule `C=CC1(C)OC(=O)N(c2cc(Cl)cc(Cl)c2)C1=O` (stereo not drawn), the AC50 was 3.58 µM (active). Take `CCCCC(CC)COC(=O)c1ccccc1C(=O)OCC(CC)CCCC` (stereo not drawn): the result was inactive. Regarding `CON(C)C(=O)Nc1ccc(Cl)c(Cl)c1`, the molecule was classed as inactive.

Take `COC(=O)N(OC)c1ccccc1COc1ccn(-c2ccc(Cl)cc2)n1`: the AC50 is 2.64 µM (active).

Consider `CCCCOC(=O)c1ccccc1C(=O)OCCCC`, for which the AC50 is 30.2 µM (active).

With `CCCN(CCC)c1c([N+](=O)[O-])cc(S(N)(=O)=O)cc1[N+](=O)[O-]`, the concentration at half-maximal activity (AC50) was 4 µM (active).

With `COc1ccc(C(c2ccc(OC)cc2)C(Cl)(Cl)Cl)cc1`, the half-maximal activity concentration (AC50) was 12.1 µM (active). Same read-out and setting: the value for `CCOP(=S)(OCC)SCn1c(=O)oc2cc(Cl)ccc21` was 4.26 µM (active); that for `C#CCOS(=O)OC1CCCCC1Oc1ccc(C(C)(C)C)cc1` (stereo not drawn) was 12.1 µM (active); that for `CC(C)Oc1cc(-n2nc(C(C)(C)C)oc2=O)c(Cl)cc1Cl` was 14.4 µM (active).

As to `OC(c1ccc(Cl)cc1)(c1cncnc1)c1ccccc1Cl` (stereo not drawn), the AC50 was 0.941 µM (active). Consider `CC(C)(C)c1ccc(CSc2cnn(C(C)(C)C)c(=O)c2Cl)cc1`, for which the outcome was inactive.

For the origin of these results see PubChem BioAssay (EPA / NIEHS).
